# Measurements reported in publication PMC4336329 (PLoS ONE, 2015).
# Screen size: about 310,000 compounds; about 14,000 (4.5%) showed an effect of 50% or more. Effects have a minus sign here. Many of the other results were omitted from the sample, so strong results are more common in it than they were.
# Target: human ether-à-go-go-related gene (hERG) potassium channel (human, UniProt Q12809)
# Assay: primary screen, population patch clamp on CHO cells stably expressing hERG; higher = less effect of the substance
# 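Also: peak tail current of the secondary pulse compared with the same well before compound.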
# human ether-à-go-go-related gene (hERG) potassium channel, sequence (Q12809 whole entry, looked up): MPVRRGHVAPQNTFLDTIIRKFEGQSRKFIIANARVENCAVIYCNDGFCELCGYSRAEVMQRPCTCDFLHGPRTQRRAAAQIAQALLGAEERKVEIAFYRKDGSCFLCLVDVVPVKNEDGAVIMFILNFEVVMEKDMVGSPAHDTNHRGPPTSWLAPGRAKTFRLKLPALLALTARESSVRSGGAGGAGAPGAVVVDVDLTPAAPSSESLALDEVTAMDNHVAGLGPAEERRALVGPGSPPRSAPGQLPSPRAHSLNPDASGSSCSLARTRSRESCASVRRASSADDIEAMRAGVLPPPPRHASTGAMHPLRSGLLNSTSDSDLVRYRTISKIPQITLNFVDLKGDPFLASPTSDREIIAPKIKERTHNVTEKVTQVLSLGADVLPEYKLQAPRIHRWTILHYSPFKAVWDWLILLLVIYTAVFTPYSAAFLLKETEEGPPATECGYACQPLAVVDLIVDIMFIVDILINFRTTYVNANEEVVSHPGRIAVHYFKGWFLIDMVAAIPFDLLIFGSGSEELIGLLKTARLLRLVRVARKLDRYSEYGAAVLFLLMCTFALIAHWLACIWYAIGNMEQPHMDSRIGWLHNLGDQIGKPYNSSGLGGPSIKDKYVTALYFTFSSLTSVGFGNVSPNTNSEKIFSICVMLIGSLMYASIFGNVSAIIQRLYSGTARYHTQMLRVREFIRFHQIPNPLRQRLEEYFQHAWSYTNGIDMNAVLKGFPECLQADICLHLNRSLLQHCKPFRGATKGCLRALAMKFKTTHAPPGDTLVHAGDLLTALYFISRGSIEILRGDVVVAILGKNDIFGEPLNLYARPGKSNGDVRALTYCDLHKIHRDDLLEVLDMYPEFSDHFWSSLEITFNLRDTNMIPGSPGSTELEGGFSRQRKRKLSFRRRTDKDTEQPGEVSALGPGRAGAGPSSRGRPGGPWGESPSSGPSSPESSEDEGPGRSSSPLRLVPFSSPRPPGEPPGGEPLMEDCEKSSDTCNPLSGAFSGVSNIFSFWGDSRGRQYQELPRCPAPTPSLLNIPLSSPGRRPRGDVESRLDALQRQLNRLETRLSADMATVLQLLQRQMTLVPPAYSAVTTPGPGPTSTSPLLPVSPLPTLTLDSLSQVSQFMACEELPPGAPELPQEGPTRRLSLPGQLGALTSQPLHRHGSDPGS
row,Structure (SMILES),"hERG current change (%, negative = inhibition) at 10uM"
1,NC(=O)NC(=O)COC(=O)CNS(=O)(=O)c1ccc(F)c(F)c1F,13.3%
2,CCN1CCN(C(CNS(=O)(=O)c2ccc(C)cc2)c2cccnc2)CC1 (stereo not shown),-35.9%
3,O=C(COc1ccc(Cl)cc1)N1CCN(S(=O)(=O)c2ccccc2)CC1,-54.6%
4,COc1ccc(CN2C(=O)CN=C2Nc2cc(C)ccc2C)cc1.Cl,1.79%
5,CCOc1ccc(C(=O)N(C)C2CCS(=O)(=O)C2)cc1 (stereo not shown),18.3%
6,O=c1c2ccccc2cnn1Cc1n[nH]c(=S)n1-c1ccc(Cl)cc1,14.5%
7,O=[N+]([O-])c1ccc(Oc2ccc(-c3cnc4ccccc4n3)cc2[N+](=O)[O-])cc1,6.13%
8,COc1ccc(NC(=O)CN2C(=O)NC(c3ccccc3)(c3ccccc3)C2=O)cc1,-55%
9,O=S(=O)(NC(=NC1CCCCC1)c1ccccc1F)c1ccccc1,10.4%
10,CC1(C)Oc2ccc3ccc(=O)oc3c2[C@@H](O)[C@H]1O,15.5%
11,COC(=O)c1[nH]c2cc(OC)ccc2c1NC(=O)CCN1CCSCC1,7.01%
12,O=C(CCN1C(=O)NC2(CCCC2)C1=O)Nc1cccc(S(=O)(=O)N2CCOCC2)c1,10.7%
13,O=C(COc1ccc2ccccc2c1)NCCNC(=O)COc1ccc2ccccc2c1,17.2%
14,COCCN(Cc1cc2cc(C)ccc2[nH]c1=O)S(=O)(=O)c1ccc(Cl)cc1,16.4%
15,Cc1cc(NC(=O)CSc2nc(-c3ccc(Cl)cc3)cs2)no1,-5.45%
16,COc1ccc(C)cc1Nc1n[n+](-c2ccccc2)c(-c2ccc(N(C)C)cc2)s1.[Cl-],-49.3%
17,CCN1CCCC1CN(Cc1cc2ccc(C)cc2[nH]c1=O)C(=S)Nc1ccc(OC)cc1 (stereo not shown),25.3%
18,COC(=O)C1=C(C)N(c2ccc(C(=O)OC)cc2)C(=O)C1,22.3%
19,C/C(=N\OC(=O)c1c(-c2ccccc2Cl)noc1C)c1ccncc1,-58.6%
20,CCC1Nc2ncnc(N3CCCCC3)c2N(Cc2ccccc2)C1=O.O=C(O)C(F)(F)F (stereo not shown),-4.8%
21,O=C(Nc1ccccc1)N1CCN(Cc2ccccc2)CC1.O=C(O)C(=O)O,11.9%
22,CCc1ccc(NC(=O)CSc2nc(=O)n(CCN(C)C)c3c2CCCC3)cc1,-24.2%
23,CCCN(C(=O)c1cc(Cl)nc2ccccc12)C1CCS(=O)(=O)C1 (stereo not shown),9.75%

row,Structure (SMILES),"hERG current change (%, negative = inhibition) at 10uM"
1,CCC(CO)Nc1nc(CN2CCCCC2)nc2scc(-c3ccccc3)c12 (stereo not shown),-68.2%
2,COc1ccc(C(C(=O)NC2CCCC2)N(C(=O)CNC(=O)c2ccco2)c2cccnc2)cc1 (stereo not shown),14.7%
3,CCOc1ccc(CN2CCN(C3CCC3)CC2CCO)cc1 (stereo not shown),-19.2%
4,CCCc1nc2ccccc2c(=O)n1-c1ccc(OC)cc1,9.5%
5,CCOC(=O)N1CCN(C(=O)c2cc(COc3cccc(C(C)=O)c3)on2)CC1,1.62%
6,CC(=O)c1ccc(Nc2c3c(c(C#N)c4nc5ccccc5n24)CCC3)cc1,-73.2%
7,NC(=S)Nc1ccc(C(F)(F)F)cc1Cl,0.127%
8,CCC1CCCCN1CC(=O)c1ccc(OC(F)F)cc1 (stereo not shown),-77.7%
9,COc1ccc(Cn2c(=O)[nH]c3cc(C(=O)N4CCN(c5ccccc5)CC4)ccc3c2=O)cc1,9.23%
10,CC(C)n1cc(CN2CCC(Oc3ccc(C(=O)N4CCCCC4)cc3)CC2)cn1,-31.6%
11,Cc1ccc(-n2cccn2)c(CN2CCCC(CNC(=O)c3ccc(F)cc3)C2)c1 (stereo not shown),-75.5%
12,CCCN1CCC(=O)N([C@H](COc2ccccc2)c2ccccc2)CC1,-78.2%
13,Cc1cccn2c(=O)c3cc(S(=O)(=O)c4ccc(Br)cc4)c(=N)n(C4CCCC4)c3nc12,9.92%
14,Cc1sc2ncnc(NCCCN3CCCC3=O)c2c1C,3.27%
15,CN1CCN(C(=O)COc2ccc3ccccc3c2)CC1,-3.47%
16,Cc1ccc(CNC(=O)CCn2nc(-c3ccc(Cl)cc3)ccc2=O)cc1,-35.3%
17,Cc1cccc(CN2CCC(C(=O)Nc3ccc(-n4nc(C)cc4C)cc3)CC2)n1,-25.2%
18,O=C(c1cc(COc2cccc(C(F)(F)F)c2)on1)N1CCC(c2ccncc2)CC1,-78.8%
19,COc1ccc(C2/C=C\CN(S(=O)(=O)c3ccc4ccccc4c3)CC(=O)N2Cc2ccc(F)cc2)cc1 (stereo not shown),8.33%
20,Cc1ccc(C)c(S(=O)(=O)N2CCN(C(=O)CCC(=O)NCc3ccc(Cl)cc3)CC2)c1,-65.1%
21,Cc1cc(Nc2c(C)n(C)n(-c3ccccc3)c2=O)c2ccccc2n1,-20.3%
22,Cc1nn(-c2ccccc2)c(C)c1-c1nnc(C(F)(F)F)o1,2.32%
23,CCC(C)c1ccc(NC(=O)C2CC2)cc1 (stereo not shown),5.22%

row,Structure (SMILES),"hERG current change (%, negative = inhibition) at 10uM"
1,Cc1ccc(CSCC(=O)NCCc2ccccc2)cc1,-3.13%
2,Cc1sc2nc(CN3CCOCC3)[nH]c(=O)c2c1-c1ccccc1,2.19%
3,COc1ccc(-c2nn(-c3ccccc3)cc2C(=O)NCCCn2ccnc2)cc1,-39.4%
4,CCCCNC(=O)N1CCCN(c2ccc(C#N)cn2)CC1,-49.8%
5,Cc1ccc(/C=C/C(=O)N2CCCC(C)C2)cc1 (stereo not shown),-8.25%
6,CC(C(=O)OCC(=O)Nc1cccc(S(=O)(=O)N(C)C)c1)N1C(=O)c2ccccc2C1=O (stereo not shown),-82.8%
7,CC(c1ccccc1)N1C(=O)/C(=C/c2ccncc2)SC1=S (stereo not shown),3.24%
8,C(=C\c1ccccc1)/CSc1nnc(-c2ccccc2)n1Cc1ccco1,-74.7%
9,COc1ccccc1OC(=O)c1ccc2nsnc2c1,8.28%
10,CCN(CC(=O)Nc1ccc(OC)cc1)C(=O)COc1cccc2c1OC(C)(C)C2,-14.1%
11,CN(CCCOc1ccccc1Br)Cc1ccccc1,-22.1%
12,CCOc1ccc(S(=O)(=O)/N=C(\N)c2ccccc2)cc1,-7.03%
13,Cc1cccc(N2CCN(C(=O)c3ccc4c(c3)NC(=O)C(CSCc3cccc(F)c3)N4)CC2)c1C (stereo not shown),15.9%
14,CCn1c(=O)c2ccccc2n(Cc2cccc(C)c2)c1=O,3.93%
15,CCCCCCN1C=C/C(=C\C=C(C#N)C#N)c2ccccc21,-37.4%
16,NS(=O)(=O)c1ccc(NC(=O)COC(=O)CSc2n[nH]c(-c3ccccc3)n2)cc1,12%
17,CCCC1(C(=O)OC)NC(c2ccc(OC)c(OC)c2)C2C(=O)N(c3ccc4c(c3)OCO4)C(=O)C21 (stereo not shown),16.7%
18,Cc1ccc(OC(=O)c2ccc(N3CCOCC3)c([N+](=O)[O-])c2)cc1,-4.31%
19,O=c1[nH]c(CN2CCN(S(=O)(=O)c3ccccc3C(F)(F)F)CC2)nc2sc3c(c12)CCCC3,10.9%
20,Cc1ccc(NC(=O)Cn2nnc3ccccc32)cc1,12.1%
21,O=C(NCc1ccc2c(c1)OCO2)c1cc2ccccc2oc1=O,12%
22,Cc1ccc(-n2c(C)nnc2SCC(=O)N2CCOCC2)cc1,21.9%
23,CN(Cc1ccccc1Cl)C(=O)C1CCC(=O)N(CCc2cccc(F)c2)C1 (stereo not shown),-52.5%

row,Structure (SMILES),"hERG current change (%, negative = inhibition) at 10uM"
1,COc1ccc2cc(-c3[nH]ncc3CNCCn3nc(C)cc3C)ccc2c1,-63.2%
2,COc1ccc(F)cc1C(=O)C1CCCN(Cc2c[nH]c3ccccc23)C1 (stereo not shown),-63.8%
3,CN(C)CCO[C@@H](c1ccc(Cl)cc1)c1ccccn1.O=C(O)/C=C\C(=O)O,-29.5%
4,OCCC1CN(Cc2ccc(Oc3ncccn3)cc2)CCN1C1CCCCC1 (stereo not shown),-7.34%
5,O=C(COc1ccccc1)NCC(=O)Nc1ccncc1,1.26%
6,CN(Cc1ccccc1)C(=O)C1CCCN(Cc2ccc(Cl)cc2)C1.O=C(O)C(=O)O (stereo not shown),-71%
7,Cc1ccc(C(C)(C)C)cc1S(=O)(=O)Nc1nc2ccccc2nc1Cl,-33.6%
8,OCCC1CN(Cc2c(O)ccc3ccccc23)CCN1CCc1ccccc1 (stereo not shown),-27.1%
9,Cn1c(=O)c(C(=O)COC(=O)c2cc(C3CC3)nc3ccccc23)c(N)n(Cc2ccccc2)c1=O,13.8%
10,CC(C(=O)Nc1cccc(S(=O)(=O)N2CCOCC2)c1)N1CCN(C/C=C/c2ccccc2)CC1 (stereo not shown),-75%
11,CN(C)c1cc(NC(=O)CNC(C)(C)C)c2ccccc2n1.O=C(O)C(=O)O,-24.4%
12,COC(C(=O)Nc1ccc(F)c(F)c1)c1ccccc1 (stereo not shown),-13.7%
13,Cc1ccc(Sc2cc(C(=O)NCCN(C)C)c3ccccc3n2)cc1,-93.9%
14,CC1CN(CCOCCSc2ccccc2)CC(C)O1.Cl (stereo not shown),-14.9%
15,O=C(Nc1ccc(NC(=O)c2cccs2)cc1)c1ccc2c(c1)OCCO2,15.6%
16,O=C(CC12CC3CC(CC(C3)C1)C2)Nc1ccc2c(c1)COC2=O,-9.44%
17,O=C(CSc1nccc(=O)[nH]1)Nc1cccc(S(=O)(=O)N2CCOCC2)c1,4.22%
18,COc1ccc(-n2ncc3c2CC(C)(C)CC3NC(=O)CN2CCOC2=O)cc1 (stereo not shown),-32.9%
19,CCC(=O)c1ccc(N2CCN(C(=O)c3cc([N+](=O)[O-])ccc3F)CC2)c(F)c1,-42.9%
20,CCCN(c1ccccc1F)S(=O)(=O)c1cc(-c2cc(C)no2)ccc1OC,6.91%
21,CC(=O)N1CCN(C(=O)c2ccc(-c3ccccc3Cl)o2)CC1,-20%
22,COc1ccc(C(O)(CCN2CCCCC2)C2CCCCC2)cc1.Cl (stereo not shown),-27.4%
